PLK1 PBD inh: PLK1 (human) polo-box domain binding inhibition; P53350; Plk1 PBD binding of FITC phosphopeptide, fluorescence polarization; Potency, µM, without a hit: max response, negative = inhibition, hits mostly inhibitors; 360,000 tested, 2.8% active; AID 720504; also: series mostly up to about 57 µM; nearly all actives have a fitted effect of over 65% in size
VDR inhibitor: inhibitors of human vitamin D receptor. P11473. VDR-SRC2-3 peptide fluorescence polarization, 2 h. Potency, µM, inactives show max response, negative = inhibition, hits mostly inhibitors. 400,000 tested, 0.93% active
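Reagent solutions, kept cold and dark, are dispensed first; compounds are then pinned in at 23 nl, plates briefly spun, and incubated 2 h at ambient temperature. Inhibition of VDR–SRC2-3 peptide binding is read by fluorescence polarization.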
Sfp PPTase inh: inhibitors of Bacillus subtilis Sfp phosphopantetheinyl transferase; AID 1490; 310,000 tested, 3.5% active; Potency, µM, without a hit: largest response in the series, negative = inhibition, usual class: inhibitors; Biochemical Sfp PPTase activity, qHTS;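 also: the enzyme is Sfp with the accession as filed and its product quenches rhodamine fluorescence; 0% = enzyme reaction without inhibitor and -100% = no enzyme wells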
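Buffer: 50 mM Hepes-Na pH 7.6, 10 mM MgCl2, 0.01% Nonidet P-40, 0.01% BSA. Enzyme 15 nM, pre-exposed to compound 15 min; substrates then added and fluorescence change tracked over 30 min.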
TrxR1 inh: inhibitors of rat thioredoxin reductase 1 | AID 588453 | Potency, µM (doses to about 114 µM), for inactives: at the top dose activity change, negative = inhibition, usual class: inhibitors | O89049 | 390,000 tested, 1% active | recombinant rTrxR1, NADPH fluorescence consumption, selenite substrate; also: nearly all actives have a fitted effect of over 65% in size
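Rat TrxR1 (90 nM in the dispensed reagent) was pre-reduced with 400 uM NADPH for 5 min at room temperature, then incubated with compound for 15 min. After 400 uM selenite was added, NADPH fluorescence (Ex 340/Em 450 nm) was followed for 8 min.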
IDH1 R132H inh: blocks human mutant IDH1 R132H enzyme; AID 602179; Potency, µM (series often up to 76.6 µM), for inactives: top-dose activity change, negative = inhibition, actives largely listed as inhibitors; IDH1-R132H enzyme, NADPH consumption, diaphorase/resazurin fluorescence; O75874; 390,000 tested, 0.093% active; also: nearly all actives have a fitted effect of over 65% in size
Target sequence (O75874 whole entry R132H, stated change not applied): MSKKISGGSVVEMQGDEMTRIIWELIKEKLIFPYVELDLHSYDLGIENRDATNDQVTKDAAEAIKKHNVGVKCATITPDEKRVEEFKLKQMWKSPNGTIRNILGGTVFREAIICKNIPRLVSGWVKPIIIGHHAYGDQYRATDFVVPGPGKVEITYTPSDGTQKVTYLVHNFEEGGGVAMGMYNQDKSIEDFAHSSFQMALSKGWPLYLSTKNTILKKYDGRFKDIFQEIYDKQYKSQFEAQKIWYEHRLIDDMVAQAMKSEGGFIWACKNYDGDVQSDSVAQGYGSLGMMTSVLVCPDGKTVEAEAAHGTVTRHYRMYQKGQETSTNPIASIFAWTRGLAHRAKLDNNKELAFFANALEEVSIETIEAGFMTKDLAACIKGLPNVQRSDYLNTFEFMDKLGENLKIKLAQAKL
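IDH1-R132H (0.5 ug/mL dispensed) in pH 7.5 Tris buffer was preincubated 30 min with compound, then given a substrate mix of 0.016 mM NADPH and 2 mM alpha-KG for 80 min at room temperature; remaining NADPH was read by diaphorase/resazurin fluorescence.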
TrxR1 substrate: rat thioredoxin reductase 1 substrate activity; purified TrxR1 substrate turnover, NADPH consumption readout; 390,000 tested, 0.01% active; Potency, µM (titrated, usually from 114 µM), without a hit: at the top dose activity change, negative = substrate turnover; O89049; AID 588456; also: nearly all actives have a fitted effect of over 50% in size
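Rat TrxR1, dispensed at 90 nM, was prereduced with 400 uM NADPH (final) for 5 min at ~22 deg C, then incubated with compound 15 min before 400 uM selenite. A first-read NADPH fluorescence drop versus no-compound background flagged substrates.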
* = called active by the depositor; ? = inconclusive; nt = no result shown; ! = not confirmed by another sample; [ ] = remark or other dose. Rows were chosen to be rich in hits. Some 5.2% of all compounds tested hit in one or more screens of this group. Calls follow the shape of the dose curve; as a rule, active = well fitted curve in the direction sought with a large enough effect; inconclusive = small, poorly fitted or top-dose-only effect, or another doubt; inactive = no such curve, though single readings can be large; an effect the other way counts as inactive or inconclusive. Unless noted, % is scaled to controls: 0 for no effect and ±100 for the full control effect; potency is read from the fitted curve at half-maximal effect.

SMILES	PLK1 PBD inh	VDR inhibitor	Sfp PPTase inh	TrxR1 inh	IDH1 R132H inh	TrxR1 substrate
S=C=S	nt	-2%	24%	nt	nt	nt
CC(C)CC1C(C#N)=C(N)Oc2c1c(=O)oc1ccccc21 (stereo not given)	12µM*	?	15%	-16%	-7%	6%
C/C=C1\C[N@@+]2(C)CC[C@@]34C(=C(C=O)[C@H]1C[C@H]32)Nc1ccccc14	nt	6%	35µM*	nt	nt	nt
N#CC(C#N)=Cc1ccc(N2CCOCC2)cc1	-8%	-6%	14%	71µM*	-5%	-9%
COc1cc(C(=O)Nc2ccc(Br)cc2C(=O)c2ccccc2Cl)cc(OC)c1OC	-12%	-12%	7%	-13%	3%	-12%
CNCCc1ccc(O)c(O)c1	-2%	?	56µM*	?	13%	12%[57.1 µM]
CCOC(=O)[C@]12Cc3ccccc3[C@H]1N(C(C)C)C(=O)c1cc(OC)ccc12	7.5µM*	nt	nt	nt	nt	nt
Nc1ncnc2c1nc(Sc1ccc(Cl)cc1)n2[C@@H]1O[C@@H]2COP(O)(=S)O[C@H]2[C@H]1O (stereo not given in full)	nt	-7%	2%	nt	nt	nt
C=CCSC1=N/C(=C\c2cc(OC)c3c(c2)OCO3)C(=O)S1	?	-5%	18µM*	-23%	-2%	-7%
COCCCNC(=O)Cn1cc(/C=C2\C(=O)NC(=O)N(c3ccccc3F)C2=O)c2ccccc21	?	?	-22%	-5%[57.1 µM]	6%	-24%[57.1 µM]
CCc1ccc(N2C(=O)NC(=O)/C(=C/c3cccn3CCOc3ccc(C)cc3)C2=O)cc1	-10%	17%	0%	-20%	-13%	-5%
Cc1cc(/C=C2\C(=O)NC(=O)N(c3ccc(Br)cc3)C2=O)c(C)n1-c1cc(C(=O)O)cc(C(=O)O)c1	12µM*	?	-2%	-15%[57.1 µM]	4%	19%[2.29 µM]
[O]=[Cr](=[O])([OH])[O][Cr](=[O])(=[O])[OH]	nt	-8%	4%	nt	nt	nt
CCC(Oc1ccc(Cl)cc1)C(=O)OC1CC2CCC(C1)N2C (stereo not given)	nt	0%	5%	nt	nt	nt
CSC(=Nc1ccccc1)c1c(O)n(C)c(=O)n(C)c1=O	-12%	-4%	56µM*	-13%	5%	4%
CN1C(=O)C(=Cc2cccnc2)C(=O)N(C)C1=O	17µM*	?	40µM*	22µM*	3%	7%
CCOc1cc(CNCCc2c[nH]c3ccccc23)cc(Cl)c1OCC	5%	-11%	-7%	2%	6%	-4%
Nc1c(C(=O)NCc2ccco2)c2nc3ccccc3nc2n1Cc1ccccc1	-13%	-20%	45µM*	?	-2%	57%
Cn1ccnc1P(=S)(c1nccn1C)N1CCOCC1	27µM*	?	?	-5%[57.1 µM]	-1%	7%[57.1 µM]
CC(=O)OC1CCC2(C)C3=C(CCC2C1(C)C)[C@]1(C)CCC(C(C)CCC=C(C)C)[C@]1(C)CC3 (stereo not given in full)	nt	?	-4%	nt	nt	nt
c1ccc(N2CCCC3(CCNCC3)C2)nc1	nt	50µM*	-2%	nt	nt	nt
CC1(C)S[C@@H]2[C@H](N)C(=O)N2C1C(=O)O (stereo not given in full)	nt	4%	14µM*	nt	nt	nt
CCCC(=O)NC(Oc1ccc(Cl)cc1Cl)C(Cl)(Cl)Cl (stereo not given)	?	3%	14%	-70%[57.1 µM]	-6%	4%[57.1 µM]
CC1=C(O)C(=O)C=C2C1=CC=C1[C@]2(C)CC[C@@]2(C)C3C[C@](C)(C(=O)O)CC[C@@]3(C)CC[C@@]12C (stereo not given in full)	nt	3.5µM*	-99%	nt	nt	nt
COCCNC(=O)Cn1cc(/C=C2\C(=O)NC(=O)N(c3ccccc3F)C2=O)c2ccccc21	3µM*	11%	0%	-28%	0%	-15%
SMILES	PLK1 PBD inh	VDR inhibitor	Sfp PPTase inh	TrxR1 inh	IDH1 R132H inh	TrxR1 substrate
O=C1CCCC2C3CC(CN12)C1CCCCN1C3 (stereo not given)	nt	16%	-8%	nt	nt	nt
O=C(c1csnn1)N1CCC[C@@]2(CCN(Cc3ccncc3)C2)C1	nt	?	-5%	nt	nt	nt
O=C1CC(=O)N(c2ccc3c(c2)OCO3)C(=O)N1	?	-3%	-13%	-35%	0%	-4%
CC1CC[C@@]2(OC1)O[C@@H]1[C@@H](O)[C@H]3C4CC[C@H]5C[C@@H](O[C@@H]6O[C@H](CO)[C@H](O[C@@H]7O[C@H](CO)[C@@H](O)[C@H](O[C@@H]8OC[C@@H](O)[C@H](O)[C@H]8O)[C@H]7O[C@@H]7O[C@H](CO)[C@@H](O)[C@H](O[C@@H]8O[C@H](CO)[C@@H](O)[C@H](O)[C@H]8O)[C@H]7O)[C@H](O)[C@H]6O)[C@H](O)C[C@]5(C)C4CC[C@]3(C)[C@H]1[C@@H]2C (stereo not given in full)	nt	-10%	-1%	nt	nt	nt
O=c1cccc2n1CC1CC2CN(CCO)C1 (stereo not given)	nt	nt	17%	nt	nt	nt
C=CCN1CC[C@]23c4c5ccc(O)c4O[C@H]2[C@@H](O)C=C[C@H]3[C@H]1C5	nt	0%	-17%	nt	nt	nt
CCOc1ccc(CC2C(=O)NC(=O)N(c3ccc(CC)cc3)C2=O)cc1 (stereo not given)	-24%	?	56µM*	-1%	-3%	-2%
COP(=S)(OC)Oc1ccc(S(=O)(=O)N(C)C)cc1	nt	?	35µM*	nt	nt	nt
Cn1c(C(=O)NCCOc2ccccc2Cl)cc(=O)n(C)c1=O	-11%	1%	23%	41%[57.1 µM]	14%	-4%[57.1 µM]
NC(=O)c1ncn([C@H]2O[C@@H](CO)[C@@H](O)[C@@H]2O)n1	nt	-5%	22%	nt	nt	nt
CC(=O)Nc1c2sscc-2n(C)c1=O	nt	40µM*	?	nt	nt	nt
CC(=O)CC(c1ccccc1)c1c(O)c2ccc(O)cc2oc1=O (stereo not given)	nt	6%	-14%	nt	nt	nt
N#Cc1ccc(CN2CCCC3(CCN(C(=O)Oc4ccccc4)CC3)C2)cc1	nt	-4%	-10%	nt	nt	nt
CCOc1cc(/C=C(\C#N)C(=O)NCC2CCCO2)ccc1OCC(N)=O (stereo not given)	30µM*	-26%	1%	15%	-12%	0%
O=C1NC(=S)N(c2ccc(Br)cc2)C(=O)/C1=C/N1CCN(C(=O)c2ccco2)CC1	?	?	-4%	-23%[57.1 µM]	0%	-2%[57.1 µM]
CC(C)c1cccc(O)c(=O)c1	2%	?	56µM*!	-1%[57.1 µM]	0%	-7%[57.1 µM]
O=C(Nc1cccc(F)c1)N1CC2(CCN(C(=O)Oc3ccccc3)CC2)C1	nt	-7%	10%	nt	nt	nt
S=c1[nH]c2cc(Br)cnc2[nH]1	13µM*	-6%	22µM*	?	-6%	5%[57.1 µM]
